In the library only some 1.3% were active in any assay of this set; here they are far more common.
SRC1 inh: human NCOA1 inhibition; Q15788; HEK293 GAL4-SRC1 luciferase reporter, luminescence; inhibition, % at 3.6 µM; hit rate 0.12% among 360,000; AID 588354;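 active means inhibition above the campaign mean plus 3 SD, with each screening campaign given its own cutoff, cut at about 60% in these data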;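 further: 0% = DMSO treated cells and 100% = gossypol at 36 µM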
SRC2 inh: human SRC2 (NCOA2) inhibition; Q15596; HEK293 GAL4-SRC2 luciferase reporter, luminescence; inhibition, % at 9 µM; hit rate 0.17% among 370,000;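 active means inhibition above the mean inhibition of all tested compounds plus 3 SD, set per campaign, cut at about 52% in these data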;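 further: 0% = DMSO treated cells and 100% = cells given Gossypol at 36 µM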
LRH-1 inv ag: inverse agonists of human LRH-1 (NR5A2); inhibition, % at 3.6 µM; hit rate 0.13% among 360,000; O00482; HEK293T StAR-luciferase reporter, LRH-1 transfected, 24 h;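 active means inhibition above the mean inhibition of all tested compounds plus 3 SD, cut at about 73% in these data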;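 further: 0% = DMSO wells and 100% = reporter-only cells lacking LRH-1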
Target sequence (O00482 whole entry, looked up): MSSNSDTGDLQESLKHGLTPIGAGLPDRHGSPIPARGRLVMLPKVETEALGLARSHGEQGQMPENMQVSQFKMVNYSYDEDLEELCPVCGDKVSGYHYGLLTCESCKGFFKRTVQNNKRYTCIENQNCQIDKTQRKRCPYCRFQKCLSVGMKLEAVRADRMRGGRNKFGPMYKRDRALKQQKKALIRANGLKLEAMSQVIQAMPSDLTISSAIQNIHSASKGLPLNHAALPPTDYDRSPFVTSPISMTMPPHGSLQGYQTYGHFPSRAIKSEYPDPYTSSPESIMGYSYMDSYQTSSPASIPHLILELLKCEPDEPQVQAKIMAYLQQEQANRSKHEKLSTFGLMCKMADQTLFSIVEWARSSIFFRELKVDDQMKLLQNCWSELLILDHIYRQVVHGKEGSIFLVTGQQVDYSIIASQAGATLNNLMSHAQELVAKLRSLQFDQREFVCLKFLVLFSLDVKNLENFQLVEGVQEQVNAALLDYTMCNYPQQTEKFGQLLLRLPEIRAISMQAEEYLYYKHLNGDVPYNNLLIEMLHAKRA
SRC3 inh: inhibitors of human steroid receptor coactivator 3 (SRC3); inhibition, % at 3.6 µM; hit rate 0.17% among 360,000; AID 588352; Q9Y6Q9; HEK293 GAL4-SRC3 luciferase reporter, luminescence;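 active means inhibition above a per-campaign cutoff, the mean of all compounds plus 3 SD, cut at about 60% in these data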;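 further: 0% = DMSO-treated cells and 100% = gossypol-treated cells at 36 µM; higher means less SRC3-driven luciferase light from the GAL4 reporter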
Gli-Sufu antag: blocks Gli-Sufu signaling in a luciferase reporter; Sufu-KO-LIGHT fibroblasts, Gli luciferase reporter luminescence; inhibition, % at 5 µM; hit rate 0.74% among 340,000; AID 588413;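 active means inhibition above about 55%, limit read from the data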;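 further: 0% = DMSO-treated cells and 100% = wells with medium but no cells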
COUP-TFII inh: blocks human COUP-TFII nuclear receptor. P24468. AID 686940. hit rate 0.7% among 370,000. inhibition, % at 8.6 µM. HEK293T NGFI-A luciferase reporter, luminescence;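 active means inhibition above a per-plate cutoff, mean inhibition of test wells between control levels plus 3 SD, cut at about 38% in these data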;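 further: cells cotransfected with COUP-TFII expression vector driving the NGFI-A reporter; 0% = median of COUP-TF2 test wells and 100% = reporter-only cells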
Numbers without * were called inactive.

Screening CN1/C(=C\C(=O)c2cccnc2)C(C)(C)c2ccccc21 returned SRC1 inh -1.3, SRC2 inh -11.4, LRH-1 inv ag -24.6, SRC3 inh -8.3, Gli-Sufu antag 5.2 and COUP-TFII inh -8.3.
Screening CC1=CC(=O)C(C(C)C)=C/C1=N/OC(=O)c1cccc([N+](=O)[O-])c1 returned SRC1 inh 1.0, SRC2 inh 26.6, LRH-1 inv ag 26.0, SRC3 inh 16.8, Gli-Sufu antag 3.6 and COUP-TFII inh 17.0.
O=C(O)C1CCCN1c1nc(-c2ccc(Cl)c(Cl)c2)cc(C(F)(F)F)n1 (centres undefined) was read as SRC1 inh 53.4, SRC2 inh -15.5, LRH-1 inv ag 91.9*, SRC3 inh 72.4*, Gli-Sufu antag 12.5 and COUP-TFII inh 26.0.
For COC(=O)[C@H](C)NC(=O)[C@@H]1CCCN1C(=O)CNP(=O)(OCc1ccccc1)OCc1ccccc1 the results were COUP-TFII inh -2.5.
`CCOC(=O)N1c2ccccc2Sc2ccccc21` gave SRC1 inh 20.2, SRC2 inh -5.5, LRH-1 inv ag 2.5, SRC3 inh 12.4, Gli-Sufu antag -7.2 and COUP-TFII inh 30.6.
Screening CC(=NNc1nc2ccccc2o1)c1cc2ccccc2cn1 returned SRC1 inh 65.0*, SRC2 inh 10.5, LRH-1 inv ag -35.8, SRC3 inh 69.6*, Gli-Sufu antag 91.6* and COUP-TFII inh 13.9.
For Cc1nnc(SC(=O)N2c3ccccc3Sc3ccccc32)s1 the results were SRC1 inh 16.6, SRC2 inh 60.0*, LRH-1 inv ag 30.9, SRC3 inh 64.8*, Gli-Sufu antag 11.9 and COUP-TFII inh -6.3.
For CN1OC[C@@H]2CN[C@H](c3ccc(-c4cc5ccccc5o4)cc3)C[C@@H]21 the results were SRC1 inh 86.8*, LRH-1 inv ag 90.5* and SRC3 inh 87.2*.
COCCN(C(=O)CCl)C(C(=O)NC1CCCCC1)c1ccccc1C (centres undefined) was read as SRC1 inh 21.6, SRC2 inh 53.8*, LRH-1 inv ag 27.7, SRC3 inh 59.4, Gli-Sufu antag 31.6 and COUP-TFII inh -11.7.
For Cc1oc2c(c1C(=O)c1ccccc1)C(=O)C(=O)c1ccccc1-2 the results were SRC1 inh -15.6, SRC2 inh 62.5*, LRH-1 inv ag 15.8, SRC3 inh -39.1, Gli-Sufu antag 6.2 and COUP-TFII inh -31.4.
`O=C(OCc1cn(Cc2cccc(C(F)(F)F)c2)nn1)N1CCOCC1` gave SRC2 inh -4.2 and COUP-TFII inh 6.1.
`COCCn1c(-c2ccccc2)csc1=Nc1cccnc1` gave SRC1 inh 6.8, SRC2 inh 17.3, LRH-1 inv ag -2.6, SRC3 inh 5.2, Gli-Sufu antag 17.3 and COUP-TFII inh 26.2.
CC1CN(S(=O)(=O)c2ccc(C(=O)NCCCn3ccnc3)cc2)CC(C)O1 (centres undefined) was read as SRC1 inh 62.3*, SRC2 inh 47.5, LRH-1 inv ag 67.0, SRC3 inh 54.3, Gli-Sufu antag 15.1 and COUP-TFII inh 8.2.
O=C1CC(=O)OC(c2ccc([N+](=O)[O-])cc2)O1 was read as SRC1 inh -16.7, LRH-1 inv ag 9.4 and SRC3 inh 78.2*.
Cc1ccc(NC2=C(N3CCCCC3)C(=O)c3ccccc3C2=O)cc1 was read as SRC1 inh 6.5, SRC2 inh -39.5, LRH-1 inv ag 62.4, SRC3 inh 44.8, Gli-Sufu antag 15.2 and COUP-TFII inh -19.4.
For CCN(CC)c1ccc2cc(NC(=O)CCC(=O)O)c(=O)oc2c1 the results were SRC1 inh 60.5, SRC2 inh 84.7*, LRH-1 inv ag 64.2, SRC3 inh 57.3, Gli-Sufu antag 43.3 and COUP-TFII inh 82.7*.
O=C(CSc1nnc(-c2ccco2)n1Cc1ccco1)c1ccc([N+](=O)[O-])cc1 was read as SRC2 inh -5.3 and COUP-TFII inh 5.3.
O=C(Nc1ccc([N+](=O)[O-])cc1)Nc1nc(-c2ccc(Cl)s2)cs1 was read as SRC1 inh 17.1, SRC2 inh 8.4, LRH-1 inv ag -5.9, SRC3 inh 51.0, Gli-Sufu antag 60.5* and COUP-TFII inh 5.2.
`CCn1c(SCC(=O)Nc2nc(-c3ccc(C)cc3)cs2)nnc1-c1ccccc1O` gave SRC1 inh -7.6, SRC2 inh 5.2, LRH-1 inv ag 7.6, SRC3 inh 3.2, Gli-Sufu antag 2.8 and COUP-TFII inh 47.5*.
Screening O=C(Nc1ccc(N2CCN(c3ccc(O)cc3)CC2)cc1)Oc1ccccc1 returned SRC1 inh -12.0, SRC2 inh 9.0, LRH-1 inv ag -12.8, SRC3 inh 13.4, Gli-Sufu antag 11.3 and COUP-TFII inh -14.8.
For Cc1ccc(-c2nc(CSCC(=O)N3CCN(c4ccccn4)CC3)c(C)o2)cc1 the results were SRC1 inh -5.5, SRC2 inh 2.7, LRH-1 inv ag 32.5, SRC3 inh -1.5, Gli-Sufu antag 25.0 and COUP-TFII inh 47.2*.
Screening CCN(CC)c1ccc(NC(=O)CCCCC(=O)Nc2ccc(N(CC)CC)cc2)cc1 returned SRC1 inh 6.3, SRC2 inh 56.9*, LRH-1 inv ag 3.1, SRC3 inh 31.9, Gli-Sufu antag 1.2 and COUP-TFII inh 30.8.
COC1=C[C@H](C(=O)NCc2ccc(Br)cc2)C(C)C(c2ccccc2)CC1=O (some centres undefined) was read as SRC2 inh -20.2 and COUP-TFII inh 12.5.
`O=C(/C(=C\c1ccccc1)c1nc2ccccc2[nH]1)c1ccc(Cl)cc1` gave SRC1 inh -41.2, SRC2 inh -6.1, LRH-1 inv ag -71.4, SRC3 inh 26.3, Gli-Sufu antag -36.5 and COUP-TFII inh -28.5.
COc1cc(-c2cc(C(=O)Nc3c(Cl)cc(Cl)cc3Cl)c3ccccc3n2)cc(OC)c1OC was read as SRC1 inh -10.3, SRC2 inh -6.8, LRH-1 inv ag -1.6, SRC3 inh 11.6, Gli-Sufu antag 18.8 and COUP-TFII inh -13.2.
Screening Clc1ccc(SCNc2ccccc2Cl)cc1 returned SRC1 inh -48.6, SRC2 inh 4.6, LRH-1 inv ag 14.7, SRC3 inh -3.5, Gli-Sufu antag 3.6 and COUP-TFII inh 38.8*.
`Cc1ccc2nc(-c3ccc(O)c(O)c3)cn2c1` gave SRC1 inh -114.1, SRC2 inh -63.9, LRH-1 inv ag -125.5, SRC3 inh -122.9, Gli-Sufu antag -2.2 and COUP-TFII inh -39.1.
For CCCCCN1CCCCC(NC(=O)Cc2ccccc2)C1=O (centres undefined) the results were SRC2 inh 6.1 and COUP-TFII inh -3.1.
For C[n+]1c(-c2ccccc2)cc2c(=Cc3ccccc3)c3ccccc3n21 the results were SRC1 inh 26.7, SRC2 inh 2.0, LRH-1 inv ag 57.6, SRC3 inh 62.4*, Gli-Sufu antag 77.1* and COUP-TFII inh 31.1.
Screening CN(C)c1ccc(C(C[N+](=O)[O-])c2c(N)n(C)c(=O)n(C)c2=O)c(F)c1C#N (centres undefined) returned SRC1 inh 4.5, SRC2 inh 35.3, LRH-1 inv ag 15.8, SRC3 inh 4.7, Gli-Sufu antag -3.2 and COUP-TFII inh -1.7.
